# From PubChem BioAssay AID1851 (National Center for Advancing Translational Sciences (NCATS), 2009)
# Hit rate of the full screen: of about 16,000 compounds, about 5,100 (32%) were called active. Inconclusive results (about 25%) are left out. Calls follow the shape of the dose curve; as a rule, active = well fitted curve in the direction sought with a large enough effect; inconclusive = small, poorly fitted or top-dose-only effect, or effect the other way; inactive = no such curve, though single readings can be large or run the other way. Some of the results follow.
# Biological target: Cytochrome P450 3A4 (Homo sapiens) (UniProt P08684)
# Experiment: Cytochrome panel assay with activity outcomes
# Details: recombinant CYP, pro-luciferin dealkylation, luminescence, p450-cyp3a4; series mostly up to 57.1 µM
# % is scaled to controls: 0 for no effect and ±100 for the full control effect.
# Chain of Cytochrome P450 3A4 (Homo sapiens) (P08684 whole entry, looked up): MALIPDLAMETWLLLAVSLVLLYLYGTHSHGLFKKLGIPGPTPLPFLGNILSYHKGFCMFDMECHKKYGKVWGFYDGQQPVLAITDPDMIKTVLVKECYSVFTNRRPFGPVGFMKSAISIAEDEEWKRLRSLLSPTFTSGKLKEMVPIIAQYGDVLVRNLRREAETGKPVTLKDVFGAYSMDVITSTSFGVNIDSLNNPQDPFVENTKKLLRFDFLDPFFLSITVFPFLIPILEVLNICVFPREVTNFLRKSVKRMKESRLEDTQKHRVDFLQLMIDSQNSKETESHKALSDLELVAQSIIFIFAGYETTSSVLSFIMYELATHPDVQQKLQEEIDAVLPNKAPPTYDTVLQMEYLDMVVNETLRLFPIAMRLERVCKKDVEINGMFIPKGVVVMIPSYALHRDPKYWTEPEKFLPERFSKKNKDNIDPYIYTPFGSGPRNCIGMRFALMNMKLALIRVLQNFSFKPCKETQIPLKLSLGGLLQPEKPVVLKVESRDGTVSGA
SMILES,AC50,"activity, negative = inhibition"
COc1ccc(C2c3c(ncn(CCN4CCOCC4)c3=N)Oc3ccc4ccccc4c32)cc1OC (stereo not drawn),3.16 µM (active),–
CNc1ncnc2ccc(-c3ccccc3OC)cc12,20 µM (active),–
COc1ccc(CSc2nnnn2C)cc1[N+](=O)[O-],inactive,–
Clc1ccc(CSCCc2ccncc2)cc1Cl,1 µM (active),–
CCC(CC)C(=O)Nc1cccc(/C(C)=N/NC(=O)c2c(Br)cnn2C)c1,14.1 µM (active),–
N[C@H](C(=O)O)[C@H](OCc1ccccc1)C(=O)O,inactive,–
CN(C)CCO[C@](C)(c1ccccc1)c1ccccn1,inactive,–
O=C(CSc1cccc2cccnc12)OCC(=O)c1ccccc1,–,10.1% [at 2.29 µM] (inactive)
CCn1c(SCC(=O)NC2CCCCC2)nnc1-c1cc2cccc(OC)c2o1,10 µM (active),–
COc1ccccc1CNc1nc(-c2ccccc2CN(C)C)nc2ccccc12,12.6 µM (active),–
O[C@@H]1[C@@H](OCc2ccccc2)OC[C@H](O)[C@@H]1O,–,-2.87% [at 11.4 µM] (inactive)
O=C(O)c1cc([N+](=O)[O-])ccc1NCCCc1ccccc1,inactive,–
O=C(c1csnn1)N1CCC2(CCCN(c3ccccc3)C2)CC1,12.6 µM (active),–
CCC1(C)Cc2c(sc3nnn(CC(=O)Nc4ccc(C)cc4)c(=O)c23)CO1 (stereo not drawn),14.1 µM (active),–
O=C(COc1ccccc1C(=O)N/N=C\c1ccc(O)c(O)c1)N/N=C/c1ccc(O)c(O)c1,–,12.4% [at 2.29 µM] (inactive)
CCCCc1ccc2nc(NC(=O)OC)[nH]c2c1,–,7.68% [at 25.6 µM] (inactive)
Nc1nc(-c2ccc3ccccc3c2)cc(-c2cc(-c3ccc4ccccc4c3)nc(N)n2)n1,–,-3.3% [at 11.4 µM] (inactive)
CCOC(=O)N/N=C1/C[C@@H](O)[C@@H](O)[C@@H]2[C@@H]3C(=O)N(Cc4ccccc4)C(=O)[C@H]3CC[C@@H]12,–,-18.3% [at 11.4 µM] (inactive)
CN(C)c1ccc(-c2ccc3ncnc(NC4CC4)c3c2)cc1,3.16 µM (active),–
CN[C@@H](c1ccncc1)[C@@H](NC)c1ccncc1,5.01 µM (active),–
Cc1ccc(-c2nn3c(C)nnc3c3ccccc23)cc1S(=O)(=O)NCc1ccccc1,inactive,–
COC(=O)[C@@]1(Cc2ccc(F)cc2)[C@H]2c3cc(C(=O)N4CCCC4)n(CCN4CNCC4=O)c3C[C@H]2CN1C(=O)c1ccccc1,2 µM (active),–
O=C1NC(c2ccccc2)=NC1(NS(=O)(=O)c1ccccc1)C(F)(F)F (stereo not drawn),inactive,–
O=[N+]([O-])c1ccccc1N=Nc1c(O)[nH]c2ccc(S(=O)(=O)O)cc12,–,-6.01% [at 11.4 µM] (inactive)
CC(=O)OC[C@@H]1O[C@@H](O/N=C2/C[C@@H](O)[C@@H](O)[C@@H]3[C@@H]4C(=O)N([C@@H](C)c5ccccc5)C(=O)[C@H]4CC[C@@H]23)[C@H](OC(C)=O)[C@H](OC(C)=O)[C@@H]1OC(C)=O,–,-21% [at 11.4 µM] (inactive)

SMILES,AC50,"activity, negative = inhibition"
CCOC(=O)c1cc(-c2ccccc2)sc1NC(=S)Nc1cc(C)ccn1,2.82 µM (active),–
C[C@@H]1O[C@H](O[C@@H]2[C@@H](Oc3cc(O)c4c(c3)O[C@H](c3ccc(O)cc3)CC4=O)O[C@@H](CO)[C@@H](O)[C@H]2O)[C@@H](O)[C@H](O)[C@@H]1O,inactive,–
CCOC(=O)c1ccc(NC(=O)C(=O)NCC2CCCO2)cc1 (stereo not drawn),inactive,–
CCOc1ccccc1NC(=O)C1Cc2ccccc2CN1S(C)(=O)=O (stereo not drawn),–,-25.2% [at 11.4 µM] (inactive)
COc1cccc(NC(=S)NN2CCN(C)CC2)c1,inactive,–
OC[C@@H](O)CN1CCN(c2ccccc2)CC1,inactive,–
CCCN(/C=N/c1sc2c(c1C#N)CCCCC2)CCC,7.94 µM (active),–
CCC(=O)NC(NCC1CCCO1)C(Cl)(Cl)Cl (stereo not drawn),inactive,–
CCN1CCN(S(=O)(=O)c2ccc(Cl)c(C(=O)Nc3nnc(CC(C)C)s3)c2)CC1,14.1 µM (active),–
COc1cccc(Cn2c(=O)c(-c3cccs3)nc3cnc(N4CCN(C)CC4)nc32)c1,12.6 µM (active),–
N#C/C(=C\c1ccc(Cl)cc1)c1nc2ncccc2[nH]1,–,-7.91% [at 2.29 µM] (inactive)
CC1CCN(C(=O)C2CCN(S(=O)(=O)c3cccc4nonc34)CC2)CC1,inactive,–
COc1ccc(CNc2ncnc3ccc(-c4cccc(NS(C)(=O)=O)c4)cc23)c(OC)c1,2 µM (active),–
CCCCCCCCCCCCCC(=O)O[C@H](CC(=O)O)C[N+](C)(C)C,inactive,–
CCOC(=O)N1CCN(C(=O)CN(C)S(=O)(=O)c2ccc3c(c2)C(C)(C)C(=O)N3C)CC1,inactive,–
O=C(Nc1nnc(C2CC2)s1)c1cc(S(=O)(=O)N2CCN(c3ccccc3)CC2)ccc1Cl,2 µM (active),–
N#C/C(=C\c1cn[nH]c1-c1ccccc1)C(=O)NC1CCCCCC1,7.08 µM (active),–
Cn1c(/C=N/NC(=O)c2ccccc2Br)nc2ccccc21,10 µM (active),–
COC(=O)Cn1cnc(=O)c(C#N)c1/C=C/N(C)C,inactive,–
O=C(c1cc(O)c(O)c([N+](=O)[O-])c1)c1ccccc1F,20 µM (active),–
CN(Cc1n[nH]c(=S)n1C)S(=O)(=O)c1ccccc1,inactive,–
O=C(/C=C/c1ccccc1)NNC(=O)c1cccnc1,–,-12% [at 2.29 µM] (inactive)
CC1(C)C(=O)N(CCN2CCC(C(=O)c3ccc(F)cc3)CC2)c2ccccc21,15.8 µM (active),–
COC(=O)N1CCC2(CC1)CCN(c1ccncc1)CC2,inactive,–
CS(=O)(=O)N1CCC[C@@]2(CCN(c3ncccn3)C2)C1,inactive,–

SMILES,AC50,"activity, negative = inhibition"
CNc1ccc(Br)cc(C(=O)/C=C/c2ccc3c(c2)OCO3)c1=O,11.2 µM (active),–
COc1ccc(NC(=O)CSc2nc3ccccc3c(=O)n2CCC(=O)N2CCCCC2)cc1,2 µM (active),–
COc1cccc(-c2nccc(NCc3cccnc3)n2)c1,1.26 µM (active),–
COCCNc1nc(-c2ccccc2Cl)nc2ccccc12,12.6 µM (active),–
O=C1Nc2ccc(F)cc2C12Nc1ccccc1-c1nnc(SCc3ccccc3F)nc1O2 (stereo not drawn),15.8 µM (active),–
CO/N=C(/C)CCC(=O)OC[C@@H]1O[C@H](C#Cc2ccccc2)C=C[C@@H]1Oc1ccc(C)cc1,3.98 µM (active),–
CN(C)CC[C@H](c1ccc(Br)cc1)c1ccccn1,inactive,–
Cc1nn(C)c(Cl)c1S(=O)(=O)N[C@@H](c1ccccc1)[C@]1(C)C[C@H]1[C@@H](C)C(=O)Nc1ccc2ccccc2c1,1.26 µM (active),–
COCCNc1ncnc2ccc(-c3cccc(NS(C)(=O)=O)c3)cc12,15.8 µM (active),–
Cc1ccc(OCCOCCn2ccnc2)c(Br)c1,0.562 µM (active),–
Cc1ccc2nc(NC(=O)CSCC(=O)OCC(=O)c3ccc(Br)cc3)sc2c1,10 µM (active),–
CCC(=O)NCCNC(=O)c1c(SC)nsc1SC,inactive,–
Cn1c(=O)c2[nH]cnc2n(C)c1=O,inactive,–
Cc1ccc2c(C)nc(Nc3nc(CSc4nc5ccccc5[nH]4)cc(=O)[nH]3)nc2c1,2.82 µM (active),–
COc1ccc(C(=O)C(OC(=O)CNC(=O)c2ccco2)c2ccccc2)cc1 (stereo not drawn),14.1 µM (active),–
Cc1cc(N2CCN(C)CC2)nc2ccc(NC(=O)CCC(=O)NCc3ccco3)cc12,15.8 µM (active),–
c1cc(-c2sc(-c3ccncc3)c(-c3ccncc3)c2-c2ccncc2)ccn1,0.316 µM (active),–
CO[C@@H]1COC(=O)[C@H]2CCCN2C(=O)C/C=C\[C@@H](C)[C@H](OC)COC(=O)[C@H]2CCCN2C(=O)C/C=C\[C@H]1C,–,-3.39% [at 11.4 µM] (inactive)
COc1ccccc1N1CCN(c2nc3c(C)cccn3c(=O)c2C=O)CC1,15.8 µM (active),–
O=C1/C(=C\c2ccc(Br)o2)SC(=Nc2ccccc2)N1c1ccccc1,inactive,–
Cn1c(SCC(=O)N/N=C/C=C\c2ccco2)nc2ccccc21,–,9.61% [at 2.29 µM] (inactive)
Oc1cc2c(cc1O)[C@H](c1ccccc1)CNCC2,inactive,–
Cc1noc(C)c1-c1cc(NCc2ccccc2)ncn1,inactive,–
CC(C)OC(=O)c1cc2c(ccn2C)n1CC(=O)N1CCC(Cc2ccccc2)CC1,7.08 µM (active),–
Clc1ccccc1NN(Cc1ccncc1)c1ccccc1Cl,0.251 µM (active),–

SMILES,AC50,"activity, negative = inhibition"
O=C(NCc1ccccc1)C(c1ccncc1)N(C(=O)c1csnn1)C1CC1 (stereo not drawn),2.82 µM (active),–
O=C(N/N=C/c1ccc2c(c1)OCO2)/C(=C/c1ccc2c(c1)OCO2)NC(=O)c1ccccc1,1.12 µM (active),–
O=C(Nc1ccccc1)N1CCCC2(CCN(C(=O)c3cc(C(F)(F)F)cc(C(F)(F)F)c3)CC2)C1,15.8 µM (active),–
CC(=O)Nc1ccc(NC2=Nc3ccccc3N3C2=Nc2c(c(C)nn2-c2ccccc2)C3c2ccccc2)cc1 (stereo not drawn),inactive,–
CN(C)c1ccc(-c2cc(NCc3cccnc3)ncn2)cc1,3.16 µM (active),–
c1ncc(-c2ccc3c(c2)OCO3)c(NCCc2cnc[nH]2)n1,0.794 µM (active),–
Cc1cccc(NC2=NC(=S)N(c3ccc(C(=O)O)cc3)C23CCCCC3)c1,–,10.4% [at 2.29 µM] (inactive)
O=C(O)c1ccccc1C(=O)NCc1ccc(F)cc1,inactive,–
O=C(CSc1nnc(SCc2cccc3ccccc23)s1)c1ccc2c(c1)OCO2,2.82 µM (active),–
O=C(O)c1ccc(NS(=O)(=O)Cc2ccccc2)cc1,–,-11.2% [at 11.4 µM] (inactive)
CCC(C)(C(=O)NC1CCCC1)N(CC1CCCO1)C(=O)c1ccc2c(c1)OCO2 (stereo not drawn),3.98 µM (active),–
Nc1nc(Cl)cc(N2CCC(c3cc(-c4ccc(Cl)cc4Cl)n[nH]3)CC2)n1,20 µM (active),–
COc1ccc(O[C@H]2C=C[C@@H](c3ccccc3)O[C@@H]2CO/N=C(\C)CCN2CCCCc3nc(C)c(C)cc32)cc1,3.98 µM (active),–
Cc1cc(C)n(C(=O)c2cc3ccccc3c(=O)o2)n1,inactive,–
Cc1cc(C)c(C#N)c(SCC(=O)C(C)(C)C)n1,–,-0.356% [at 2.29 µM] (inactive)
CCOC(=O)c1ccccc1NC(=O)CSc1cccc[n+]1[O-],inactive,–
COc1ccccc1CNc1ccnc(-c2cccc(C#N)c2)n1,3.98 µM (active),–
Cc1ccccc1S(=O)(=O)Oc1ccccc1C(=O)Oc1ccccc1,–,-12.1% [at 2.29 µM] (inactive)
COC(=O)[C@H](C)[C@H]1C[C@]1(C)[C@H](NC(=O)OCc1ccccc1)c1ccccc1,7.94 µM (active),–
c1ccc(CCc2cccnc2)nc1,–,-27.8% [at 11.4 µM] (inactive)
S=c1[nH]nc(CCc2ccccc2)n1Cc1ccccc1,7.94 µM (active),–
COc1cc(/C=N\Nc2nc3ccccc3[nH]2)cc(OC)c1OC,–,-13.5% [at 2.29 µM] (inactive)
CCN(CC)c1ncnc2c1sc1nc(C)cc(C)c12,12.6 µM (active),–
